The panel holds about 79,000 compounds, 15% with a hit somewhere; the sample as a whole holds those more often. A number with no mark means an inactive call. Active and inactive are the calls of the source. Rule as the data show it: active = growth inhibition above about 70%; inactive = the rest.
Assay: NCI Yeast Anticancer Drug Screen. Data for the bub3 strain (AID 167)
Conditions: S. cerevisiae bub3 mutant strain, at 5.0 µM (retest, dose inferred, filed as 0.5), active compounds read high
Procedure, shortened: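 Growth of a checkpoint-deficient yeast mutant is measured after compound exposure. Values represent inhibition relative to vehicle.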

First: CC(C)c1ccc2c(c1)CC[C@@H]1[C@](C)(CO)CCC[C@]21C
Second: C/C(CCC1CCc2ccccc2C1)=N\NC(N)=O (stereo not drawn)
The growth inhibition of the first is lower: -3% for the first, 0% for the second.

Compared with `O=c1c2ccccc2ncn1Cc1ccccc1[N+](=O)[O-]`, `O=c1c2ccccc2[nH]c2c1[nH]c1ccccc12` is higher in growth inhibition: -1% for the first, 7% for the second.

Going from `O=C(NO)C(=O)Nc1cc(Cl)ccc1Cl` to `O=S(=O)(N/N=C/c1ccc(Cl)cc1Cl)c1ccccc1`, the growth inhibition rises from -28% to 17%.

Compared with `O=C1C=CC(=O)c2ccc(=O)ccc21`, `O=C1c2ccccc2-c2cc([N+](=O)[O-])c([N+](=O)[O-])cc21` is lower in growth inhibition: 27% for the first, 7% for the second.

Going from `Cn1c(=O)nc2n(-c3ccc(Cl)cc3)c3cc(Cl)ccc3nc-2c1=O` to `Cc1ccnc(NS(=O)(=O)c2ccc(N=Cc3c4ccccc4nc4cc(Cl)ccc34)cc2)n1`, the growth inhibition rises from 17% to 40%.

Going from `Clc1ccc(CN2COc3c(ccc4ccccc34)C2)cc1` to `O=C(C[n+]1ccccc1)c1ccc2ccc3ccc(Cl)cc3c2c1`, the growth inhibition rises from -4% to -2%.

Compared with `C1CCN(c2nc(N3CCOCC3)c3[nH]c(N4CCCCC4)nc3n2)CC1`, `COc1cc(C2c3cc4c(cc3C(OC3CCCCO3)C3COC(=O)C23)OCO4)cc(OC)c1OC` (stereo not drawn) is higher in growth inhibition: 0% for the first, 4% for the second.

Compared with `CCC[CH2][Sn]([CH2]CCC)([O]C(=O)Cc1ccc(F)cc1)[O]C(=O)Cc1ccc(F)cc1`, `CCOC(=O)C1(Br)CCN(S(=O)(=O)c2ccc(C)cc2)c2ccccc2C1=O` (stereo not drawn) is lower in growth inhibition: 21% for the first, -3% for the second.

First: ClCc1ccc2oc3ccccc3c2c1
Second: Cc1ccc(S(=O)(=O)C(=S)Sc2ccccc2)cc1
The growth inhibition of the first is lower: 2% for the first, 17% for the second.

Compared with `O=C1Oc2ccccc2C(=O)/C1=C/N1C(=O)/C(=C/c2ccc([N+](=O)[O-])cc2)SC1=S`, `C(=C/c1ccccc1)/C=N/Nc1ccccc1` is lower in growth inhibition: 7% for the first, -72% for the second.

Going from `COC1=CC(=O)c2ncc(Cl)cc2C1=O` to `COc1cc(CCN=Cc2cc(Cl)cc(Cl)c2O)c([N+](=O)[O-])cc1OC`, the growth inhibition rises from -40% to 51%.

Compared with `CC(C)(C)OC(=O)CSC#N`, `COc1ccc(C(C)c2cc3c(cc2OC/C(C)=N/NC(N)=O)OCO3)cc1` (stereo not drawn) is higher in growth inhibition: 12% for the first, 58% for the second.

`CN=c1ss/c(=N\C(=S)N(C)C)n1-c1ccccc1` and `CC(C)C1/C(=N/O)CC(c2ccccc2)N(N=O)C1c1ccccc1` (stereo not drawn) are the same in growth inhibition: 4% for the first, 4% for the second.

Going from `CCCCCCCCCCCCCCCBr` to `CCCNC(=O)C(=O)NNc1ccccc1`, the growth inhibition falls from 2% to -2%.

First: COc1cc(/C=C/c2cc[n+](C)cc2)ccc1O
Second: Fc1ccc2[nH]ccc2c1
The growth inhibition of the first is lower: 0% for the first, 2% for the second.

Going from `Cc1ccc(C(=O)/C(Cl)=N/O)cc1` to `C/C(=N/O)c1cccc(C(F)(F)F)c1`, the growth inhibition falls from 3% to -66%.

Compared with `Cc1nc(C(N)=S)sc1C(=O)CC(=O)C(=O)Nc1nc2ccccc2[nH]1`, `O=S1(=O)CC2C1C1(Cl)OC2(Cl)c2ccccc21` (stereo not drawn) is lower in growth inhibition: 11% for the first, -3% for the second.

Compound `Clc1ccc([O][In]([O]c2ccc(Cl)cn2)[O]c2ccc(Cl)cn2)nc1` has a growth inhibition of -26%.

For `CCCCCCCCCCCCOC(=O)C[n+]1cccc(C(=O)Nc2ccccc2)c1`, the growth inhibition was 96% (active).
In the case of `CN(C)c1ccc(C(c2ccc(N(C)C)cc2)c2ccc3c(c2)OCO3)cc1`, the growth inhibition is reported as 99% (active).
In the case of `COC1=CC(=O)c2c(O)c3c(c(O)c2C1=O)OC1(Oc2c(cc4cc(C)oc(=O)c4c2O)CC1O)C3O` (stereo not drawn), the growth inhibition is reported as 99% (active).
For `Cc1c(N)nc(C2CC(=O)N2CC(N)C(N)=O)nc1C(=O)NC(C(=O)NC(C)C(O)C(C)C(=O)NC(C(=O)NCCc1nc(-c2nc(C(=O)NCCCNC3CCCC3)cs2)cs1)C(C)O)C(OC1OC(CO)C(O)C(O)C1OC1OC(CO)C(O)C(OC(N)=O)C1O)c1cnc[nH]1` (stereo not drawn), the growth inhibition was 97% (active).

Same assay, conditions: S. cerevisiae bub3 mutant strain, at 50.0 µM (retest, dose inferred, filed as 5.0), active compounds read high

For `CC(C)c1ccc2c(c1)CC[C@@H]1[C@](C)(CO)CCC[C@]21C`, the growth inhibition was 95% (active).
With `O=C(NO)C(=O)Nc1cc(Cl)ccc1Cl` the growth inhibition was 94% (active).
For `CCCCCCCCCCCCOC(=O)C[n+]1cccc(C(=O)Nc2ccccc2)c1`, the growth inhibition was 98% (active).
For `O=C1C=CC(=O)c2ccc(=O)ccc21`, the growth inhibition was 99% (active).
In the case of `Clc1ccc(CN2COc3c(ccc4ccccc34)C2)cc1`, the growth inhibition is reported as 96% (active).
In the case of `C1CCN(c2nc(N3CCOCC3)c3[nH]c(N4CCCCC4)nc3n2)CC1`, the growth inhibition is reported as 71% (active).
In the case of `O=C1c2ccccc2-c2cc([N+](=O)[O-])c([N+](=O)[O-])cc21`, the growth inhibition is reported as 99% (active).
In the case of `COC1=CC(=O)c2ncc(Cl)cc2C1=O`, the growth inhibition is reported as 88% (active).
In the case of `CN(C)c1ccc(C(c2ccc(N(C)C)cc2)c2ccc3c(c2)OCO3)cc1`, the growth inhibition is reported as 81% (active).
With `CC(C)(C)OC(=O)CSC#N` the growth inhibition was 94% (active).
With `Cc1ccc(C(=O)/C(Cl)=N/O)cc1` the growth inhibition was 99% (active).
With `COc1cc(CCN=Cc2cc(Cl)cc(Cl)c2O)c([N+](=O)[O-])cc1OC` the growth inhibition was 94% (active).
For `COc1ccc(C(C)c2cc3c(cc2OC/C(C)=N/NC(N)=O)OCO3)cc1` (stereo not drawn), the growth inhibition was 99% (active).
With `Cc1ccc(S(=O)(=O)C(=S)Sc2ccccc2)cc1` the growth inhibition was 90% (active).
For `CCCNC(=O)C(=O)NNc1ccccc1`, the growth inhibition was 95% (active).
For `COC1=CC(=O)c2c(O)c3c(c(O)c2C1=O)OC1(Oc2c(cc4cc(C)oc(=O)c4c2O)CC1O)C3O` (stereo not drawn), the growth inhibition was 99% (active).
In the case of `CC(C)C1/C(=N/O)CC(c2ccccc2)N(N=O)C1c1ccccc1` (stereo not drawn), the growth inhibition is reported as 98% (active).
With `Cc1c(N)nc(C2CC(=O)N2CC(N)C(N)=O)nc1C(=O)NC(C(=O)NC(C)C(O)C(C)C(=O)NC(C(=O)NCCc1nc(-c2nc(C(=O)NCCCNC3CCCC3)cs2)cs1)C(C)O)C(OC1OC(CO)C(O)C(O)C1OC1OC(CO)C(O)C(OC(N)=O)C1O)c1cnc[nH]1` (stereo not drawn) the growth inhibition was 98% (active).
In the case of `CCOC(=O)C1(Br)CCN(S(=O)(=O)c2ccc(C)cc2)c2ccccc2C1=O` (stereo not drawn), the growth inhibition is reported as 95% (active).

Compared with `O=c1c2ccccc2ncn1Cc1ccccc1[N+](=O)[O-]`, `O=c1c2ccccc2[nH]c2c1[nH]c1ccccc12` is lower in growth inhibition: 42% for the first, 22% for the second.

First: Cn1c(=O)nc2n(-c3ccc(Cl)cc3)c3cc(Cl)ccc3nc-2c1=O
Second: O=S(=O)(N/N=C/c1ccc(Cl)cc1Cl)c1ccccc1
The growth inhibition of the first is lower: 18% for the first, 22% for the second.

Going from `CCC[CH2][Sn]([CH2]CCC)([O]C(=O)Cc1ccc(F)cc1)[O]C(=O)Cc1ccc(F)cc1` to `O=C(C[n+]1ccccc1)c1ccc2ccc3ccc(Cl)cc3c2c1`, the growth inhibition rises from 21% to 46%.

Going from `ClCc1ccc2oc3ccccc3c2c1` to `Cc1ccnc(NS(=O)(=O)c2ccc(N=Cc3c4ccccc4nc4cc(Cl)ccc34)cc2)n1`, the growth inhibition rises from -7% to -2%.

Compared with `O=C1Oc2ccccc2C(=O)/C1=C/N1C(=O)/C(=C/c2ccc([N+](=O)[O-])cc2)SC1=S`, `C(=C/c1ccccc1)/C=N/Nc1ccccc1` is lower in growth inhibition: 49% for the first, -59% for the second.

First: CN=c1ss/c(=N\C(=S)N(C)C)n1-c1ccccc1
Second: Cc1nc(C(N)=S)sc1C(=O)CC(=O)C(=O)Nc1nc2ccccc2[nH]1
The growth inhibition of the first is higher: 7% for the first, -7% for the second.

`CCCCCCCCCCCCCCCBr` and `C/C(CCC1CCc2ccccc2C1)=N\NC(N)=O` (stereo not drawn) are the same in growth inhibition: -2% for the first, -2% for the second.

Going from `COc1cc(/C=C/c2cc[n+](C)cc2)ccc1O` to `Fc1ccc2[nH]ccc2c1`, the growth inhibition rises from 11% to 62%.

First: COc1cc(C2c3cc4c(cc3C(OC3CCCCO3)C3COC(=O)C23)OCO4)cc(OC)c1OC (stereo not drawn)
Second: Clc1ccc([O][In]([O]c2ccc(Cl)cn2)[O]c2ccc(Cl)cn2)nc1
The growth inhibition of the first is higher: 30% for the first, -26% for the second.

Going from `O=S1(=O)CC2C1C1(Cl)OC2(Cl)c2ccccc21` (stereo not drawn) to `C/C(=N/O)c1cccc(C(F)(F)F)c1`, the growth inhibition falls from -9% to -92%.

Reference: PubChem BioAssay (NCI)
